From ChEMBL document CHEMBL3988442, “University of Dundee, Small-Polar-MMV Screening Library” (2021)
The campaign covered roughly 48,000 compounds. About 13,000 (27%) showed an effect of 50% or more. This is one part of the list.

test system: Wolbachia pipientis; experiment: Anti-Wolbachia Cell-Based Screen; format: functional; set-up: scale not given: in the data most compounds retested in dose-response had high values; settings: 5 µM

Question: For CC(C)c1nc2n(n1)CC(NCC(=O)NCCC1=CCCCC1)CC2 (stereo not given), which “Percent Effect” value is on record?
Answer: -9.722%

Question: Which “Percent Effect” value does the source give for COCCCn1ccnc1-c1cnc(OC)nc1 here?
Answer: -18.72%

Question: Which “Percent Effect” value does the source give for CCN(CC)C(=O)CCNC(=O)c1c[nH]c2ccc(OC)cc12 here?
Answer: 24.42%

Question: Which “Percent Effect” value does the source give for Cc1ncc2c(n1)CN(CC(=O)Nc1c(C)nn(C)c1C)CC2 here?
Answer: 114.4%

Question: With CNC(=O)c1cccnc1NCc1ccc(Cn2ccnc2)cc1 as the compound, how does the “Percent Effect” value read?
Answer: -15.36%

Question: How did the “Percent Effect” value turn out when Cn1c(CN2CCCC2)nnc1C1CCCN(C(=O)CN2CCCC2)C1 (stereo not given) was run?
Answer: -18.41%

Question: Which “Percent Effect” value does the source give for Cc1ccc(OCC2CCCN(Cc3ccc(CO)o3)C2)cc1 (stereo not given) here?
Answer: -15.89%

Question: Which “Percent Effect” value does the source give for COc1cc(C2(C(=O)NC3CCN(C4CC4)CC3)CC2)ccc1C here?
Answer: -9.965%

Question: How did the “Percent Effect” value turn out when O=C(NCc1nnc2n1C(C(=O)NC1CC1)CC2)c1ccc(Cl)cc1Cl (stereo not given) was run?
Answer: 110.4%

Question: With CC(C)c1nc(C2CCCN2Cc2ccon2)no1 (stereo not given) as the compound, how does the “Percent Effect” value read?
Answer: 78.63%

Question: With O=C1N[C@@H]2CCN(C(=O)c3ccccc3)[C@@H]2C(=O)N1c1ccc(F)cc1 as the compound, how does the “Percent Effect” value read?
Answer: 9.769%

Question: Which “Percent Effect” value does the source give for CCOC1CCN(C(=O)NCc2ccc(CN3CCOCC3)cc2)CC1 here?
Answer: -24.74%

Question: CCc1nc(C2CCCN2C(=O)CCc2c(C)noc2Cl)no1 (stereo not given) was tested. Which “Percent Effect” value did it give?
Answer: 102.7%

Question: For Cc1ncccc1C(=O)N1CCC2(CCc3ccccc3C(=O)N2)C1 (stereo not given), which “Percent Effect” value is on record?
Answer: 98.8%

Question: For COc1ccc(-c2ccc(C(=O)O)c(F)c2)c(F)c1, which “Percent Effect” value is on record?
Answer: -9.144%

Question: With CCN(CCc1nc2cc(C)ccc2[nH]1)C(=O)[C@@H](N)Cc1c[nH]cn1 as the compound, how does the “Percent Effect” value read?
Answer: -4.555%

Question: For CC(C)CS(=O)(=O)N1CCC2(CN(c3cccc(F)c3)C(=O)CN2C)C1.O=C(O)C(F)(F)F (stereo not given), which “Percent Effect” value is on record?
Answer: 10.41%

Question: For Cc1nc(-c2ccco2)ccc1C(=O)N1CCCC1Cn1cccn1 (stereo not given), which “Percent Effect” value is on record?
Answer: -3.884%

Question: How did the “Percent Effect” value turn out when Cc1cc(N(C)CC2COc3ccccc3O2)nc(C)n1 (stereo not given) was run?
Answer: -50.37%

Question: For CCc1nc(NCC(=O)N2CCOCC2)c2c(n1)c(C)nn2CC, which “Percent Effect” value is on record?
Answer: 7.048%

Question: CC1COC2(CCN(C(=O)Cc3ccncc3)CC2)C1.O=C(O)C(F)(F)F (stereo not given) was tested. Which “Percent Effect” value did it give?
Answer: 99.32%

Question: CC(C)COCc1cncc2c1CCN(C(=O)c1cscn1)C2.O=C(O)C(F)(F)F was tested. Which “Percent Effect” value did it give?
Answer: 82.53%

Question: With CCCN1CCC2(C1)c1ccccc1S(=O)(=O)N2Cc1ccccc1.O=C(O)C(F)(F)F (stereo not given) as the compound, how does the “Percent Effect” value read?
Answer: 16.14%

Question: For Cc1ccc(C)c(CC(=O)NC2CCCS(=O)(=O)C2)c1 (stereo not given), which “Percent Effect” value is on record?
Answer: -8.397%

Question: O=C(c1ccc(=O)[nH]n1)N1CCCC1CCc1ccccc1 (stereo not given) was tested. Which “Percent Effect” value did it give?
Answer: -7.859%

Question: How did the “Percent Effect” value turn out when COCCN1CCN(C(=O)c2cc(C(C)C)on2)[C@H]2CS(=O)(=O)C[C@H]21 was run?
Answer: 8.676%

Question: For CCc1nc(CCn2ccnc2-c2nccn2C)no1, which “Percent Effect” value is on record?
Answer: -9.052%

Question: For O=C(CCc1cc2n(n1)CCCN(CCc1ccccc1)C2)NC1CC1, which “Percent Effect” value is on record?
Answer: 113.2%

Question: CCCN(C(=O)c1ccccn1)c1nc2c(s1)CCc1c-2cnn1C was tested. Which “Percent Effect” value did it give?
Answer: -6.785%

Question: With CN1CCC(n2nc(Cc3cccc(Cl)c3)nc2Cn2ccnc2)CC1 as the compound, how does the “Percent Effect” value read?
Answer: -3.422%

Question: Which “Percent Effect” value does the source give for CCC(=O)NCCCn1c(-c2cccnc2C)cc2cccnc21.Cl here?
Answer: 116.3%

Question: How did the “Percent Effect” value turn out when O=C(CN1C(=O)CCC1=O)N1CCC(CSCc2ccco2)CC1 was run?
Answer: -7.09%

Question: For O=C(Cn1c(=O)n(Cc2ccco2)c2ncccc21)NC1CCCCC1, which “Percent Effect” value is on record?
Answer: -5.913%

Question: Which “Percent Effect” value does the source give for CC(C)N1CCc2[nH]nc(C(=O)N3CCOCC3)c2C1.O=C(O)C(F)(F)F.O=C(O)C(F)(F)F here?
Answer: -15.4%

Question: How did the “Percent Effect” value turn out when Cc1nsc(NC(=O)N2CCCC2C)n1 (stereo not given) was run?
Answer: -6.715%

Question: How did the “Percent Effect” value turn out when Cc1nnc([C@]23COC[C@H]2CN(Cc2cnn(C)c2)C3)o1.O=C(O)C(F)(F)F was run?
Answer: -19.13%

Question: How did the “Percent Effect” value turn out when Cc1cc(NC(=O)CCc2ccsc2)n(C)n1 was run?
Answer: 5.21%

Question: COc1ccc(-c2nc(CN3CCCC(OC)C3)c(C)o2)c(F)c1 (stereo not given) was tested. Which “Percent Effect” value did it give?
Answer: 6.893%

Question: Which “Percent Effect” value does the source give for Cc1nnc([C@@H]2CC[C@@H]3[C@@H](CCN3S(=O)(=O)C3CC3)O2)o1 here?
Answer: 10.23%

Question: Which “Percent Effect” value does the source give for Cc1ncc(CN(C)C(=O)Nc2cccc(CN3CCOC3=O)c2)s1 here?
Answer: 6.587%

Question: With N#CC1COCCN1C(=O)c1ccc2cc[nH]c2c1 (stereo not given) as the compound, how does the “Percent Effect” value read?
Answer: 87.5%

Question: For O=C(Cc1ccccc1)N1CC(=O)N(Cc2ccco2)CC(O)C1 (stereo not given), which “Percent Effect” value is on record?
Answer: 119.5%

Question: How did the “Percent Effect” value turn out when CC(NC(=O)NCCCc1n[nH]c(N)c1C#N)c1cccs1 (stereo not given) was run?
Answer: -7.784%

Question: Which “Percent Effect” value does the source give for CC(C)N1CCC(CN2CCn3nc(CNC(=O)N(C)C)cc3C2)CC1 here?
Answer: 6.322%

Question: Which “Percent Effect” value does the source give for CC(=O)N1CC(C(=O)Nc2cccc(OC(F)F)c2)C1 here?
Answer: 13.11%

Question: How did the “Percent Effect” value turn out when O=c1cc(CN(CCO)C2CC2)nc2ccc(Br)cn12 was run?
Answer: 3.193%

Question: Cc1ccc(OCC(O)CN(C)CC(=O)NC(C)C)c(C)c1 (stereo not given) was tested. Which “Percent Effect” value did it give?
Answer: 0.9379%

Question: Cc1cc(C)n(CC(C)NCCN2CCc3ccccc32)n1 (stereo not given) was tested. Which “Percent Effect” value did it give?
Answer: 20.38%

Question: For Nc1nccc(NCc2cc3n(n2)CCCN(C(=O)C2CCC2)C3)n1, which “Percent Effect” value is on record?
Answer: -4.748%

Question: For c1ccc(N2CCc3ncnc(C4CC4)c3CC2)nc1, which “Percent Effect” value is on record?
Answer: -3.177%

Question: Which “Percent Effect” value does the source give for Cc1ncccc1OC1(C(=O)NCCCN2CCOCC2)CCNCC1 here?
Answer: -8.588%

Question: For O=C(NCc1ccc(F)cc1)NCC(O)(c1ccco1)C1CC1 (stereo not given), which “Percent Effect” value is on record?
Answer: -0.2956%

Question: Which “Percent Effect” value does the source give for CCN(CC)CC(=O)N1CCN(CCCc2ccncc2)CC1 here?
Answer: 2.413%

Question: CC(C)C(NC(=O)Nc1ccc(F)cc1)C(=O)N(C)C (stereo not given) was tested. Which “Percent Effect” value did it give?
Answer: 92.8%

Question: For O=C(CC1CC1)N[C@@H]1CN(Cc2ccc(F)cc2)C[C@@H]2CCCO[C@@H]21.O=C(O)C(F)(F)F, which “Percent Effect” value is on record?
Answer: -7.276%
